We go through 45 molecules from PubChem BioAssay AID720514 (Broad Institute, 2013).

Each structure is given as a SMILES string. In all, about 2,100 compounds went through this assay and about 300 (14%) were called active. About 2% were inconclusive and are not listed.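 Rule for the calls: active = every replicate test run called active, with the signal falling and half-maximal concentration within twice the top valid dose; inconclusive = the replicate test runs disagree in their calls; inactive = every test run inactive, including effects in the opposite direction.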 Not all results are given here. Potency and affinity values are given separately.

A short description of the assay: reduced cellular PGC1a acetyl-lysine signal – cell-based, cherry-picked samples, dose response (AID 720514).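 Note: 0% = neutral control wells and -100% = positive control wells; actives lower the acetylation signal so they count as inhibitors of PGC1a acetylation.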 The note with it: U2OS PGC1a acetylation, AlphaLISA, overnight; series mostly up to 19.5 µM; activity change, negative = inhibition: at the top concentration.
Turning to `CC(=O)N(C)C[C@H]1Oc2cc(-c3ccc(C#N)cc3)ccc2S(=O)(=O)N([C@@H](C)CO)C[C@@H]1C`, the “activity change, negative = inhibition” value was 25.3% (inactive).
Regarding `COc1ccc(S(=O)(=O)Nc2ccc3c(c2)C(=O)N([C@@H](C)CO)C[C@@H](C)[C@H](CN(C)S(=O)(=O)c2ccc(Cl)cc2)OCCCC[C@H](C)O3)cc1`, the “activity change, negative = inhibition” value is 38.2% [at 10 µM] (inactive).
As to `COc1cc(CN2CC3(CCN(S(=O)(=O)c4cccs4)CC3)c3c(n(C)c4cc(OC)ccc34)[C@H]2CO)cc(OC)c1`, the “activity change, negative = inhibition” value is 49.9% (inactive).
Then `O=S(=O)(c1cccc(F)c1)N1CCN(Cc2cc3c(cc2Br)OCCO3)CC1`, with 201% (inactive).
Then `Cc1ccc(-n2cccn2)c(CN2CCCC(C(=O)c3sccc3C)C2)c1` (stereo not given), with 61.7% (inactive); and `CCCNC(=O)[C@H]1[C@H](CO)[C@H]2Cn3c(ccc(-c4ccccc4)c3=O)[C@H]2N1C(=O)C1CC1`, with 37.3% (inactive); and `Cc1cc2c(cc1S(=O)(=O)N1CCc3ccccc31)NC(=O)CO2`, with 75.4% (inactive).
Take `CCOc1ccccc1N(C)C(=O)C1CCN(S(=O)(=O)c2cccc3nonc23)CC1`: the “activity change, negative = inhibition” value was 65.8% (inactive).
For `CCOC(=O)C1=CC[C@@H](c2ccc([N+](=O)[O-])cc2)N(S(=O)(=O)c2ccc(C)cc2)[C@H]1c1ccccc1`, the “activity change, negative = inhibition” value is 59.6% [at 10 µM] (inactive).
In the case of `Cc1ccc(-c2nnc(N3CCN(C(=O)COc4ccccc4)CC3)c3ccccc23)cc1`, the “activity change, negative = inhibition” value is 63.9% (inactive).
Take `CN1/C(=C\C(=O)c2cccc(S(=O)(=O)N3CCCCC3)c2)C(C)(C)c2ccccc21`: the “activity change, negative = inhibition” value was 45.8% (inactive).
Then `CCOc1ccccc1CN1CCN(C2CCC2)CC1CCO` (stereo not given), with 49.6% (inactive); and `CC(=O)c1cccc(N(C(=O)Cn2nnc3ccccc32)C(C(=O)NCc2ccccc2)c2ccccn2)c1` (stereo not given), with 95.9% (inactive).
As for `COc1ccc(OC)c(NC(=O)CSc2nnc(-c3cccnc3)s2)c1`, the “activity change, negative = inhibition” value is 252% (inactive).
As to `COc1ccc(-c2nc(N)c(C#N)c(-c3cccnc3)c2C)cc1`, the “activity change, negative = inhibition” value is 159% (inactive).
Then `CCCOc1ccc(C(=O)Nc2cccnc2)cc1`, with 133% [at 10 µM] (inactive); and `CCOC(=O)c1c(-c2ccc(C)cc2C)csc1NC(=O)CSc1nnnn1C`, with 60.1% (inactive).
Then `CCOC(=O)c1oc2ccc(S(=O)(=O)N3CCC(C)CC3)cc2c1C`, with 48.1% (inactive); and `O=C(CCCn1c(=O)[nH]c2cc(Cl)ccc2c1=O)NCCC1=CCCCC1`, with 27.5% (inactive); and `C[C@@H]1CN([C@H](C)CO)C(=O)c2c(c3ccccc3n2C)-c2ccccc2CO[C@@H]1CN(C)C(=O)Nc1ccccc1C(F)(F)F`, with 267% (inactive).
Then `COc1cc(OC)c2c(-c3cccc(-c4cccc(C)c4)c3)cc(=O)oc2c1`, with 120% [at 10 µM] (inactive); and `COc1ccc(CCNC(=O)c2cc(-c3ccco3)on2)cc1OC`, with 99.9% [at 10 µM] (inactive).
In the case of `O=C1OC(Oc2ccc(Br)cc2)(c2ccccc2)c2ccccc21` (stereo not given), the “activity change, negative = inhibition” value was 149% (inactive).
On to `CC(=O)c1ccc(NC(=O)N2CCc3ccccc3C2)cc1`, for which the “activity change, negative = inhibition” value was 225% (inactive).
On to `CC(=O)c1cccc(N(C(=O)c2cnccn2)C(C(=O)NCc2ccccc2)c2ccco2)c1` (stereo not given), for which the “activity change, negative = inhibition” value is 69.2% (inactive).
Then `C[C@H]1CN([C@@H](C)CO)C(=O)c2cccc(NC(=O)Nc3cccc4ccccc34)c2O[C@H]1CN(C)Cc1ccc(C(=O)Nc2ccccc2N)cc1`, with 270% (inactive); and `C[C@@H]1CN([C@@H](C)CO)C(=O)Cc2cc(NC(=O)Cc3ccccc3)ccc2O[C@H]1CN(C)C(=O)Nc1ccccc1`, with 34.5% (inactive).
For the molecule `C[C@H]1CN([C@@H](C)CO)C(=O)c2cccc(NC(=O)c3cnccn3)c2O[C@H]1CN(C)Cc1ccc(C(=O)Nc2ccccc2N)cc1`, the “activity change, negative = inhibition” value was 369% [at 21 µM] (inactive).
For `C[C@@H]1CN([C@@H](C)CO)C(=O)c2cccc(NC(=O)c3ccc(-c4nccs4)cc3)c2O[C@@H]1CN(C)C(=O)Nc1ccc(C(F)(F)F)cc1`, the “activity change, negative = inhibition” value is 10.9% (inactive).
Then `C[C@H](CO)N1C[C@H](C)[C@@H](CN(C)Cc2ccc3c(c2)OCO3)Oc2ccc(NC(=O)Nc3ccc4c(c3)OCO4)cc2CC1=O`, with 44.8% (inactive); and `Cc1cc(Cn2nc(C(=O)NCc3cccc(C(F)(F)F)c3)cc2-c2ccccc2)on1`, with 84.2% (inactive).
Then `C[C@@H]1CN([C@@H](C)CO)C(=O)c2c(c3ccccc3n2C)-c2ccccc2CO[C@@H]1CN(C)C(=O)Nc1cccc(C(F)(F)F)c1`, with 90.9% (inactive); and `C=C/C=C/[C@@H]1C(=C)CN2[C@H]1[C@H](Cc1ccccc1)OC(=O)[C@@H]2Cc1ccccc1`, with 59.2% (inactive); and `O=C(NCCC(c1ccccc1)c1ccccc1)c1ccc(Br)o1`, with 108% (inactive).
Take `CC(C)[C@H](C)NC(=O)N(C)C[C@H]1OCc2ccccc2-c2c(n(C)c3ccccc23)C(=O)N([C@H](C)CO)C[C@H]1C`: the “activity change, negative = inhibition” value is 87.6% (inactive).
Then `COc1ccc2c(c1)CCc1c(C(=O)NCCCn3ccnc3)noc1-2`, with 42.4% (inactive).
Then `Cc1ccc(S(=O)(=O)N[C@@H]2C=C[C@H](CC(=O)NCCN3CCCCC3)O[C@@H]2CO)cc1`, with 48.1% (inactive); and `CCCCC(=O)Nc1ccc(C(=O)NCCCn2ccnc2)cc1`, with 343% (inactive).
As for `OC[C@H]1O[C@@H](n2cnc3c(NCc4ccco4)ncnc32)[C@H](O)[C@@H]1O`, the “activity change, negative = inhibition” value is 67% (inactive).
`O=C(Nc1ccccc1F)N1CCCCN2[C@H](CO)[C@H](c3ccc(C#Cc4ccccc4)cc3)[C@H]2C1`: the “activity change, negative = inhibition” value is 8.04% (inactive).
Regarding `O=C(Nc1ccc(F)cc1)N1CCN(c2nc3ccccc3s2)CC1`, the “activity change, negative = inhibition” value is 99.3% (inactive).
As for `O=C(Nc1ccc(F)cc1)N1CCCCN2[C@@H](CO)[C@@H](c3ccc(C#Cc4ccccc4)cc3)[C@@H]2C1`, the “activity change, negative = inhibition” value was 32.9% [at 10 µM] (inactive).
Then `O=c1[nH]nc(SCCS(=O)(=O)c2ccc(F)cc2)n1-c1ccccc1`, with 64.8% (inactive).
Consider `Cc1cc(C)cc(N(CC(=O)NC2CC3CCC2C3)S(C)(=O)=O)c1` (stereo not given), for which the “activity change, negative = inhibition” value is 52.8% (inactive).
Consider `O=C(CN1CCC(N2CCCCC2)CC1)N1CCCc2ccccc21`, for which the “activity change, negative = inhibition” value was 75.2% (inactive).
